Reference: PubChem BioAssay AID1159580 (chemical genetic matrix, 2015)
Values joined by “and” are separate entries in the source; they are usually repeats but may differ in a detail not shown here. Identical values can stand only once. Among all 5,500 compounds or so, about 2,000 (36%) were called active. About 18% were inconclusive and are not listed. Rule as the data show it: active = normalized growth mostly below about 0.91 (no sharp cut-off); inconclusive = no clear call, values can overlap the other calls; inactive = mostly above about 0.92. Some of the results follow.

Test: chemical genetic growth profiling, strain panel (AID 1159580);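 also: tested at 20 µM; growth read once vehicle control cultures reached saturation at 30 °C; 1 = growth at the plate median or of vehicle wells; lower values mean less growth of the strain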
Details: S. cerevisiae deletion strains, growth OD

Measured: normalized growth

CC(=O)OC1CCC2(C)C(=CC=C3C2CCC2(C)C3CCC2C(C)/C=C/C(C)C(C)C)C1(C)C (configuration not stated)
inactive: locus YAL021C, strain ccr4, hits give low values 0.994 | locus YAL026C, strain drs2, hits give low values 1.02 | locus YAL030W, strain snc1, hits give low values 1.02 | locus YBL061C, strain skt5, hits give low values 1.02 | locus YBR009C, strain hhf1, hits give low values 1.01 | locus YBR021W, strain FUR4, hits give low values 1.02 | locus YBR023C, strain chs3, hits give low values 1.03 | locus YBR171W, strain sec66, hits give low values 1.04 | locus YBR229C, strain ROT2, hits give low values 1.01 | locus YBR231C, strain swc5, hits give low values 1.04 | locus YBR279W, strain paf1, hits give low values 1.02 | locus YCL011C, strain gbp2, hits give low values 1.03 | locus YCL016C, strain dcc1, hits give low values 1.01 | locus YCL029C, strain bik1, hits give low values 1.01 | locus YCL069W, strain vba3, hits give low values 1.02 | locus YCR088W, strain abp1, hits give low values 1.03 | locus YDL005C, strain med2, hits give low values 1.04 | locus YDL035C, strain GPR1, hits give low values 1.03 | locus YDL040C, strain nat1, hits give low values 1.02 | locus YDL074C, strain BRE1, hits give low values 1.06 | locus YDL101C, strain DUN1, hits give low values 1.02 | locus YDL185W, strain tfp1, hits give low values 0.993 | locus YDL192W, strain arf1, hits give low values 1 | locus YDR001C, strain nth1, hits give low values 1.03 | locus YDR069C, strain doa4, hits give low values 1.02 | locus YDR101C, strain arx1, hits give low values 0.974 | locus YDR137W, strain rgp1, hits give low values 1.03 | locus YDR159W, strain sac3, hits give low values 1.04 | locus YDR162C, strain NBP2, hits give low values 0.995 | locus YDR195W, strain ref2 1.05 | locus YDR297W, strain sur2, hits give low values 1.02 | locus YDR318W, strain mcm21, hits give low values 1 | locus YDR334W, strain swr1, hits give low values 1.03 | locus YDR335W, strain msn5, hits give low values 1.02 | locus YDR388W, hits give low values 1.02 | locus YDR392W, strain spt3, hits give low values 0.992 | locus YDR502C, strain sam2, hits give low values 0.989 | locus YEL003W, strain gim4, hits give low values 1.03 | locus YEL037C, strain rad23, hits give low values 1.02 | locus YEL061C, strain CIN8 (second series), hits give low values 1.04 | locus YEL061C, strain CIN8, hits give low values 1.01 | locus YER015W, strain faa2, hits give low values 1.03 | locus YER016W, strain bim1, hits give low values 1.02 | locus YER110C, hits give low values 1.01 | locus YER111C, strain swi4, hits give low values 1.02 | locus YER155C, strain BEM2 (second series), hits give low values 1.05 | locus YER155C, strain BEM2, hits give low values 0.998 | locus YER167W, strain BCK2, hits give low values 1.04 | locus YFR010W, strain ubp6, hits give low values 1.04 | locus YGL078C, strain dbp3, hits give low values 0.987 | locus YGL086W, strain mad1, hits give low values 0.994 | locus YGL167C, strain pmr1, hits give low values 1.02 | locus YGL173C, strain kem1, hits give low values 1.03 | locus YGL227W, strain vid30, hits give low values 1.03 | locus YGL240W, strain doc1, hits give low values 1 | locus YGL248W, strain PDE1, hits give low values 1.01 | locus YGL253W, strain hxk2, hits give low values 1.03 | locus YGR078C, strain PAC10, hits give low values 1.04 | locus YGR135W, strain pre9, hits give low values 0.996 | locus YGR252W, strain gcn5, hits give low values 1.03 | locus YHR013C, strain ard1, hits give low values 1.03 | locus YHR027C, strain rpn1, hits give low values 1.04 | locus YHR030C, strain SLT2, hits give low values 1.01 and 0.996 | locus YHR079C, strain IRE1 (second series), hits give low values 0.998 | locus YHR079C, strain IRE1, hits give low values 1.03 | locus YHR094C, strain hxt1, hits give low values 0.991 | locus YHR129C, strain ARP1, hits give low values 1.03 | locus YHR142W, strain chs7, hits give low values 1.05 | locus YHR200W, strain rpn10, hits give low values 0.986 | locus YIL066C, strain RNR3, hits give low values 1.03 | locus YIL073C, strain SPO22, hits give low values 1.03 | locus YIL125W, strain kgd1, hits give low values 1 | locus YIR030C, strain dcg1, hits give low values 1 | locus YJL092W, strain hpr5, hits give low values 1.03 | locus YJL095W, strain BCK1 (second series), hits give low values 1.02 | locus YJL095W, strain BCK1, hits give low values 1.03 and 0.996 | locus YJL115W, strain asf1, hits give low values 1.03 | locus YJL129C, strain trk1, hits give low values 1.05 | locus YJL134W, strain LCB3, hits give low values 1.01 | locus YJL154C, strain vps35, hits give low values 1.03 | locus YJL164C, strain tpk1, hits give low values 1.01 | locus YJL166W, strain qcr8, hits give low values 1.02 | locus YJL168C, strain set2, hits give low values 1 | locus YJL187C, strain SWE1 (second series), hits give low values 1.03 | locus YJL187C, strain SWE1, hits give low values 1.04 | locus YJR043C, strain POL32, hits give low values 1.03 | locus YJR066W, strain TOR1, hits give low values 0.936 | locus YKL009W, strain mrt4, hits give low values 1.01 | locus YKL068W, hits give low values 1.01 | locus YKL085W, strain MDH1 (second series), hits give low values 1 | locus YKL085W, strain MDH1, hits give low values 1 | locus YKL160W, strain elf1, hits give low values 0.997 | locus YKR001C, strain vps1, hits give low values 0.988 | locus YKR026C, strain gcn3, hits give low values 1.03 | locus YKR091W, strain srl3, hits give low values 1.03 | locus YLL001W, strain dnm1, hits give low values 1.01 | locus YLL026W, hits give low values 1.02 | locus YLL041C, strain sdh2, hits give low values 1.02 | locus YLR027C, strain aat2, hits give low values 1 | locus YLR039C, strain RIC1, hits give low values 1.04 | locus YLR058C, strain SHM2, hits give low values 1.01 | locus YLR102C, strain apc9, hits give low values 0.988 | locus YLR113W, strain HOG1, hits give low values 0.995 | locus YLR221C, strain rsa3, hits give low values 1.02 | locus YLR258W, strain gsy2, hits give low values 1 | locus YLR262C, strain YPT6 (second series), hits give low values 1.01 | locus YLR262C, strain YPT6, hits give low values 1.07 | locus YLR268W, strain sec22, hits give low values 0.998 | locus YLR320W, strain mms22, hits give low values 1.03 | locus YLR330W, strain CHS5, hits give low values 1.02 | locus YLR342W, strain FKS1 (second series), hits give low values 1.12 | locus YLR342W, strain FKS1, hits give low values 1.02 | locus YLR357W, strain rsc2, hits give low values 1.06 | locus YLR370C, strain arc18, hits give low values 1.06 | locus YLR371W, strain rom2, hits give low values 1.01 | locus YLR384C, strain iki3, hits give low values 1.03 | locus YLR418C, strain cdc73, hits give low values 1.02 | locus YML016C, strain PPZ1, hits give low values 1 | locus YML032C, strain rad52, hits give low values 1 | locus YML120C, strain ndi1, hits give low values 1.02 | locus YML124C, strain tub3, hits give low values 0.987 | locus YMR058W, strain fet3, hits give low values 1.05 | locus YMR078C, strain ctf18, hits give low values 0.998 | locus YMR125W, strain sto1, hits give low values 1.03 | locus YMR129W, hits give low values 1.03 | locus YMR205C, strain PFK2, hits give low values 1.02 | locus YMR223W, strain ubp8, hits give low values 1 | locus YMR231W, strain pep5, hits give low values 1.02 | locus YMR263W, strain SAP30, hits give low values 1.03 | locus YMR307W, strain GAS1, hits give low values 1 | locus YNL067W, strain RPL9B, hits give low values 1.04 | locus YNL071W, strain lat1, hits give low values 1.03 | locus YNL183C, strain NPR1, hits give low values 0.965 | locus YNL209W, strain ssb2, hits give low values 1.01 | locus YNL233W, strain BNI4, hits give low values 1.03 | locus YNL248C, strain rpa49, hits give low values 0.965 | locus YNL250W, strain rad50, hits give low values 0.99 | locus YNL271C, strain bni1, hits give low values 1 | locus YNL298W, strain CLA4, hits give low values 0.979 | locus YNL307C, strain MCK1, hits give low values 1.02 | locus YNL322C, strain KRE1 (second series), hits give low values 1.02 | locus YNL322C, strain KRE1, hits give low values 1.02 | locus YNR049C, strain mso1, hits give low values 1.02 | locus YNR052C, strain pop2, hits give low values 1.01 | locus YOL012C, strain htz1 1.7 | locus YOL147C, strain pex11, hits give low values 1 | locus YOR001W, strain rrp6, hits give low values 1.04 | locus YOR061W, strain CKA2, hits give low values 1 | locus YOR069W, strain VPS5, hits give low values 1.01 | locus YOR070C, strain gyp1, hits give low values 1.02 | locus YOR080W, strain dia2, hits give low values 1.02 | locus YOR083W, strain WHI5, hits give low values 0.998 | locus YOR106W, strain vam3, hits give low values 1.02 | locus YOR136W, strain idh2, hits give low values 0.987 | locus YOR144C, strain elg1, hits give low values 0.988 | locus YOR184W, strain ser1, hits give low values 0.983 | locus YOR231W, strain MKK1, hits give low values 1.04 | locus YOR265W, strain rbl2, hits give low values 1.01 | locus YOR270C, strain vph1, hits give low values 1.03 | locus YOR290C, strain snf2, hits give low values 0.993 | locus YOR316C, strain cot1, hits give low values 0.989 | locus YPL051W, strain arl3, hits give low values 1.02 | locus YPL055C, strain LGE1, hits give low values 1.07 | locus YPL078C, strain atp4, hits give low values 0.999 | locus YPL106C, strain sse1, hits give low values 1.05 | locus YPL240C, strain hsp82, hits give low values 1.03 | locus YPL256C, strain CLN2, hits give low values 1.04 | locus YPR119W, strain clb2, hits give low values 1 | locus YPR141C, strain kar3, hits give low values 0.982 | locus YPR163C, strain tif3, hits give low values 0.978 | locus YPR167C, strain met16, hits give low values 1.01 | strain wtn01, hits give low values 0.984
